From PubChem BioAssay come the findings set out here.

Molecules are shown by their SMILES. The source made the active and inactive calls. Unless noted, the rule behind the calls is not given here.

Assay [1] concerns Wnt5a (protein binding on small-molecule microarray). The assay is described as follows: Wnt5a binders on small-molecule microarray, primary screen, biophysical, 635/667 nm fluorescence (AID 1142).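 Note: fluorescence read at 667 nm with signal to noise per printed feature.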 The settings on record: 635 nm fluorescence, higher = more signal.
A short description of assay [2]: cell viability in Huh7 cells, primary screen, cytotoxicity control for HCV replication inhibitor project, CellTiter-Glo luminescence, basal, 48 h (AID 1143).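 Note: Huh7 hepatoma cells carrying a hepatitis C replication reporter with no stimulus; test concentration not given here.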 As to conditions: Huh7 HCV replicon, higher = more signal, called active from +8 up or from −8 down. (In general: Cellular ATP, detected with luciferase, serves as a proxy for viable cell number.)
A short description of assay [3]: P. aeruginosa biofilm formation inhibitors, primary screen, PAO1 strain, BacTiter-Glo luminescence, LB-PBS (AID 1144). As to conditions: 12 h, higher = more signal.
The nature of assay [4]: CREB reporter modulators without forskolin, primary screen, cell-based, PC12, CRE-LacZ reporter, unstimulated (AID 1145). The settings on record: no forskolin, luminescence, 4.5 h, higher = more signal, called active from +8 up or from −8 down.
The nature of assay [5]: CREB reporter modulators under forskolin, primary screen, cell-based, PC12, CRE-LacZ reporter, forskolin-stimulated (AID 1146).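 Note: PC12 cells with 6xCRE LacZ reporter stimulated by forskolin 10 µM; beta-galactosidase reporter signal reflecting CREB driven transcription.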 As to conditions: luminescence, 4.5 h, higher = more signal, called active from +8 up or from −8 down.
Assay [6] deals with Streptavidin (Streptomyces avidinii) (UniProt P22629). Nature of the assay: streptavidin binders on small-molecule microarray, primary screen, artefact control for SMM compound annotation, biophysical, 635/667 nm fluorescence (AID 1147).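 Note: signal reflects streptavidin binding to arrayed compounds as a control protein.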 The settings on record: streptavidin binding, higher = more signal.
A short description of assay [7]: small-molecule binders of probe aInhba, primary screen, biochemical, small-molecule microarray, 635/667 nm fluorescence (AID 1148).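 Note: score merges 667nm spot fluorescence with signal-to-noise for antibody binding to printed compounds.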 As to conditions: higher = more signal.
Assay [8] has as its target Torsin-1A (Homo sapiens) (UniProt O14656). Nature of the assay: torsin A binders from cell lysate, primary screen, small-molecule microarray, wild-type, 635/667 nm (AID 1149). As to conditions: COS7 hTOR1A-WT lysate, 635 nm fluorescence, higher = more signal.
For assay [9] the target is unchanged. The assay is described as follows: small-molecule binders of mutant TOR1A in lysate, primary screen, cell lysate, small-molecule microarray, COS7 lysate, 635/667 nm fluorescence (AID 1150).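 Note: score pools 667 nm emission and signal to noise measuring lysate protein binding.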 The settings on record: COS7 hTOR1A mutant lysate, 635 nm fluorescence, higher = more signal.
In assay [10] the test system is Sonic hedgehog protein (Shh). Nature of the assay: small-molecule binders of Shh protein, primary screen, biochemical, small-molecule microarray, 635/667 nm fluorescence (AID 1151).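 Note: Shh protein binding to compounds spotted on small-molecule microarray slides; score combines spot fluorescence intensity with signal-to-noise across triplicate slides.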 As to conditions: small-molecule microarray binding, 635 nm fluorescence; higher = more signal.
A short description of assay [11]: E. coli DRC41 culture turbidity changes, primary screen, E. coli filamentation inducer project, strain DRC41, OD650, 48 h (AID 1152).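 Note: E. coli MC1000 strain DRC41 lacking acrAB efflux pump and sulA.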 The settings on record: E. coli DRC41 (acrAB sulA), higher = more signal, called active from +8 up or from −8 down.
Assay [12] can be described thus: small-molecule binders of probe aLefty1, primary screen, biochemical, small-molecule microarray, 635/667 nm fluorescence (AID 1153).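 Note: score merges spot fluorescence with signal-to-noise ratio from the scanned slide images.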 As to conditions: higher = more signal.
Assay [13] in a line: PSAC antagonists in infected red cells, primary screen, cell-based, P. falciparum Indochina, OD700, 1 h (AID 1154). As to conditions: P. falciparum Indochina infected RBC osmotic lysis, higher = more signal, called active from +8 up or from −8 down.
A short description of assay [14]: PSAC antagonists in infected red cells, primary screen, cell-based, P. falciparum Indochina, OD700, 2 h (AID 1155).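 Note: lysis reports solute entry through the parasite surface anion channel PSAC; channel blockers reduce lysis of infected cells.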 The settings on record: P. falciparum Indochina infected erythrocytes, osmotic lysis OD700; higher = more signal, called active from +8 up or from −8 down.
The nature of assay [15]: osmotic lysis modulators in infected erythrocytes, primary screen, PSAC antagonist project, cell-based, P. falciparum Indochina, OD700, 3 h (AID 1156). As to conditions: higher = more signal, called active from +8 up or from −8 down.
A short description of assay [16]: PSAC antagonists in infected red cells, primary screen, cell-based, P. falciparum Indochina, OD700, 18 h (AID 1157). As to conditions: P. falciparum Indochina infected erythrocytes, osmotic lysis OD700, 18 h; higher = more signal, called active from +8 up or from −8 down.
A short description of assay [17]: modulators of S6 phosphorylation in cells, primary screen, cell-based, A549, cytoblot, luminescence, serum-stimulated (AID 1158).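 Note: serum-stimulated A549 lung adenocarcinoma cells; signal is phosphorylated S6 detected by cytoblot immunostaining with HRP secondary.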 As to conditions: A549 phospho-S6 cytoblot, 5 h, higher = more signal.
For assay [18], the target named is NADPH oxidase 2 (Homo sapiens) (UniProt P04839). Nature of the assay: NOX2-dependent H2O2 signal modulators, primary screen, NOX inhibitor project, cell-based, HEK293-NOX2, PMA-stimulated, Amplex Red fluorescence (AID 1159). Note: test concentration not given here. As to conditions: 45 min, higher = more signal, called active from +8 up or from −8 down.
Assay [19] concerns the target NADPH oxidase 4 (Homo sapiens) (UniProt Q9NPH5). The assay is described as follows: NOX4-dependent H2O2 signal modulators, primary screen, NOX inhibitor project, cell-based, HEK293-NOX4, tetracycline-induced, Amplex Red fluorescence (AID 1160). The settings on record: 45 min, higher = more signal, called active from +8 up or from −8 down.
Assay [20] concerns the target NADPH oxidase 5 (Homo sapiens) (UniProt Q96PH1). Nature of the assay: NOX5-dependent H2O2 signal modulators, primary screen, NOX inhibitor project, cell-based, HEK293-NOX5, Amplex Red fluorescence (AID 1161). The settings on record: HEK293-NOX5, ionomycin, 45 min, higher = more signal.

Sequence of Streptavidin (Streptomyces avidinii) (P22629 whole entry, looked up): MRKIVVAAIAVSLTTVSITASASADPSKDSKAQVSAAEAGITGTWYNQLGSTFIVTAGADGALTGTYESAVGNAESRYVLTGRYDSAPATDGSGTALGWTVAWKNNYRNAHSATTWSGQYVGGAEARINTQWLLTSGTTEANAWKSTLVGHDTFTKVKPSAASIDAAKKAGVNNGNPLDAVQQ
Sequence of NADPH oxidase 5 (Homo sapiens) (Q96PH1 whole entry, looked up): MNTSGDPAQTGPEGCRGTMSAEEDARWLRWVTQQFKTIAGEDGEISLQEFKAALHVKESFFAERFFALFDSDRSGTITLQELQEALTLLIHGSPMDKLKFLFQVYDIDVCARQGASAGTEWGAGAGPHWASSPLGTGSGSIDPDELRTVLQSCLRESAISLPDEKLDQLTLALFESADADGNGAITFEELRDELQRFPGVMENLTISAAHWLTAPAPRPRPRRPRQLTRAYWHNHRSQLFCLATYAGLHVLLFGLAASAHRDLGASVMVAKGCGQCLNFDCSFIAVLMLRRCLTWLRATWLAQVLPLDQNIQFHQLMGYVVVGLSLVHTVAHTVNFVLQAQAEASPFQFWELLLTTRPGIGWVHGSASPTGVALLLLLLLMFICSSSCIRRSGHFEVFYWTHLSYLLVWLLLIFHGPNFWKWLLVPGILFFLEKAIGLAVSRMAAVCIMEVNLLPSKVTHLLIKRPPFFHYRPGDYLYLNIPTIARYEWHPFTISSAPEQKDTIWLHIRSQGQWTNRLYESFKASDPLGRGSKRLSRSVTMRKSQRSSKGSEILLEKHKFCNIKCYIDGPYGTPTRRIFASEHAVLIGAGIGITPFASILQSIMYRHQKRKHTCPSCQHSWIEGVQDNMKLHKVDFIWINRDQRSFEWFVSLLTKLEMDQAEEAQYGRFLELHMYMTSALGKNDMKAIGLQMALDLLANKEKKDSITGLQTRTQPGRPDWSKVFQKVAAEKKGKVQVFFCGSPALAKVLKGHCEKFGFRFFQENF
Sequence of NADPH oxidase 4 (Homo sapiens) (Q9NPH5 whole entry, looked up): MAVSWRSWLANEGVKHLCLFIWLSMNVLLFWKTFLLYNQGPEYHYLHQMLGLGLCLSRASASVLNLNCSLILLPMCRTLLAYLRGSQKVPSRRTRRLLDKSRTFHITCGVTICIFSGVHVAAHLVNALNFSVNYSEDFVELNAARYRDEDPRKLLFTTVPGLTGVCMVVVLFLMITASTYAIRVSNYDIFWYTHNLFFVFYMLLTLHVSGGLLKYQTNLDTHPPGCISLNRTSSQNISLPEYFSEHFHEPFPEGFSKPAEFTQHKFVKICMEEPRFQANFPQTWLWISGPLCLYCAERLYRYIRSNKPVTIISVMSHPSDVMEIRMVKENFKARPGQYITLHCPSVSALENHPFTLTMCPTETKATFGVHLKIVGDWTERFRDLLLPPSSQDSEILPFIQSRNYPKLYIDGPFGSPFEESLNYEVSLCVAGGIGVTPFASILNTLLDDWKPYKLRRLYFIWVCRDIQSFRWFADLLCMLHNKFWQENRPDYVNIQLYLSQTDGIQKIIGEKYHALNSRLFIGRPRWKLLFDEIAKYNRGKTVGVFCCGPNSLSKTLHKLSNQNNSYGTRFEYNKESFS
Sequence of NADPH oxidase 2 (Homo sapiens) (P04839 whole entry, looked up): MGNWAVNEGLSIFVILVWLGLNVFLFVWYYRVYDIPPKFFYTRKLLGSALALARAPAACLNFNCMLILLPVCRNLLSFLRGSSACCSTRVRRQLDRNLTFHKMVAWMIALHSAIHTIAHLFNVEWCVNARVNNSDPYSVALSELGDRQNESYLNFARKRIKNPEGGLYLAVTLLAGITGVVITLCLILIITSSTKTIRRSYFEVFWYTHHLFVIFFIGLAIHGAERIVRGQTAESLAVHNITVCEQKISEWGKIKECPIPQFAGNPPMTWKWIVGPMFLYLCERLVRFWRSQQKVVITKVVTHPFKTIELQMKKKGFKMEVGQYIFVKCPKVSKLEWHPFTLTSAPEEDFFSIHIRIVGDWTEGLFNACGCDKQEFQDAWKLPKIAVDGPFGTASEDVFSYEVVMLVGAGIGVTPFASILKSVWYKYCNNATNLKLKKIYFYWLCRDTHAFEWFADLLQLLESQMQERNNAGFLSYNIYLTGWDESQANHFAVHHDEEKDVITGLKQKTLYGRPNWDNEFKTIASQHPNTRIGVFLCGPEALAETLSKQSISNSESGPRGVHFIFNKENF
Sequence of Torsin-1A (Homo sapiens) (O14656 whole entry, looked up): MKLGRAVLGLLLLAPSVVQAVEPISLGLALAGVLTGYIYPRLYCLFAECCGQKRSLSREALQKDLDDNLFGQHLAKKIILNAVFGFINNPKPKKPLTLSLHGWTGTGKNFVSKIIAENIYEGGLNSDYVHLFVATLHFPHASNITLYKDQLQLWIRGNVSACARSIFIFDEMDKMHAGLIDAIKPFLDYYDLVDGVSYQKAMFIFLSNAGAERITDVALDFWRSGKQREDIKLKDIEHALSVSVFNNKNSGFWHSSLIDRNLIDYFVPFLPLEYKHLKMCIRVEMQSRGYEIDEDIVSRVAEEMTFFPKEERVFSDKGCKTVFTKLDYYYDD

`NC(=O)NCC#Cc1ccc2c(c1)[C@]1(C(=O)N2)[C@H](c2ccccc2OCCO)N2[C@H](c3ccccc3)[C@H](c3ccccc3)OC(=O)[C@H]2[C@@H]1C(=O)NC[C@H](O)c1ccccc1`: the composite z-score in assay [1] was -0.287; in assay [6], 0.83; in assay [7], -0.101; with Torsin-1A (Homo sapiens) [8], 0.142; with Torsin-1A (Homo sapiens) [9], -0.487; in [10] it was -0.174. In [12], this molecule returned a composite z-score of -0.103. Further, the z-score in assay [2] is -2.62 (inactive); in [3] it was 0.129 (inactive); in [4], 0.0384 (inactive); in assay [5] it was -0.278 (inactive); in assay [11] it was 2.83 (inactive); in assay [13], 0.925 (inactive). In addition, the z-score in assay [14] is -0.918 (inactive); in assay [15], -0.313 (inactive); in assay [16] it was -1.54 (inactive); in assay [17] it was 2.83; in [18] it was 1.74 (inactive); in [19], 0.869 (inactive). The z-score in assay [20] amounted to 0.062.
As to `COc1cc(OC)c(C(O)C2C=CC3C(=O)N(Cc4ccccc4)C(=O)C3N2n2cnnc2)cc1Br` (stereo not given), the composite z-score in [1] was 0.25; in [6] it was 1.22; in assay [7], -0.0087; in the assay with Torsin-1A (Homo sapiens) [8] it was 2.73; with Torsin-1A (Homo sapiens) [9], 2.4; in assay [10] it was 0.116. Further, the composite z-score in assay [12] stood at 0.0509. Besides, the z-score in assay [2] is -3.56 (inactive); in [3] it was -0.664 (inactive); in [4], 0.677 (inactive); in assay [5] it was -1.4 (inactive); in assay [11] it was -1.21 (inactive); in assay [13], -0.0011 (inactive). For the same molecule, the z-score in assay [14] is -0.731 (inactive); in assay [15], 1.34 (inactive); in [16] it was -2.29 (inactive); in assay [17], 1.71; in [18], -3.2 (inactive); in assay [19], -1.35 (inactive). Moreover, the z-score in assay [20] was -3.53.
As for `[N-]=[N+]=NCc1ccccc1[C@H]1OC(c2ccc(OCCCO)cc2)=N[C@@]1(Cc1ccccc1N=[N+]=[N-])C(=O)NCC(O)CO` (stereo not given in full), the composite z-score is 0.462 in assay [1]; 0.9 in assay [6]; 0.346 in [7]; 0.256 with Torsin-1A (Homo sapiens) [8]; 0.301 with Torsin-1A (Homo sapiens) [9]; -0.562 in [10]. This molecule also showed a composite z-score in [12] of 0.54. The z-score in assay [2] is -3.57 (inactive); in [3] it was 0.401 (inactive); in assay [4], 0.745 (inactive); in assay [5] it was -1.22 (inactive); in assay [11], -0.502 (inactive); in assay [13], 27.6 (active). Besides, the z-score in assay [14] is 21 (active); in assay [15] it was 1.37 (inactive); in assay [16], 2.09 (inactive); in assay [17], -0.48; in [18], -3.08 (inactive); in assay [19], -0.592 (inactive). Moreover, in assay [20], the z-score was -1.71.
With `CC(C)[Si](C#C[Si](C(C)C)(C(C)C)C(C)C)(O[C@H](c1ccccc1)c1cn(Cc2ccccc2)nn1)C(C)C`, the composite z-score is -0.0366 in assay [1]; 0.652 in assay [6]; -0.016 in assay [7]; 0.412 in the assay with Torsin-1A (Homo sapiens) [8]; 0.107 in the assay with Torsin-1A (Homo sapiens) [9]; 0.558 in assay [10]. In assay [12], this molecule showed a composite z-score of 0.0997. The z-score is -0.071 (inactive) in [2]; -1.32 (inactive) in assay [3]; -0.752 (inactive) in assay [4]; -0.166 (inactive) in [5]; 1.25 (inactive) in [11]; 0.62 (inactive) in assay [13]. Also, the z-score in [14] is 0.267 (inactive); in assay [15], -0.351 (inactive); in assay [16] it was 0.136 (inactive); in [17], -0.25; in assay [18], -0.734 (inactive); in [19] it was -1.17 (inactive). Also, the z-score in [20] is -0.932.
